Test results reported in PubChem BioAssay AID492960 (National Center for Advancing Translational Sciences (NCATS), 2010).
Records with an inconclusive call do not appear. Unmarked numbers belong to inactive results. Active and inactive are the calls of the source. Calls come from the whole dose curve; as a rule, active = well fitted curve in the direction sought with a large enough effect; inconclusive = small, poorly fitted or top-dose-only effect, or effect the other way, or another doubt; inactive = no such curve, though single readings can be large or run the other way.

test: Secondary Assay for lipid storage modulators: HepG2 cell LDSA assay for probe SAR; conditions: HepG2 lipid droplet BODIPY, laser-scanning cytometry, 18-24 h; series mostly up to 46.1 µM; activity, negative = less lipid: at the top concentration
Outline: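 Dose-response lipid-storage test: HepG2 cells were fed 400 uM oleic acid with compound for 18-24 h at 24 degrees C. BODIPY 493/503 intensity gave droplet accumulation, and an object ratio was taken against CellTracker Red cell counts. Percent activity was set against 20 uM Triacsin C as full inhibition.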

SMILES | activity, negative = less lipid | Potency
C[C@@H](NCCCc1cccc(C(F)(F)F)c1)c1cccc2ccccc12 | -13% | 
CCn1c(-c2ccc(C)cc2)cnc1SCC(=O)Nc1nc(C)cs1 | -3.9% | 
CCOc1ccc(CCNC(=O)c2cc3sccc3[nH]2)cc1OCC | 15.8% | 
O=C(NC1CCCc2c1cnn2-c1ccc(F)cc1F)C1CCCCN1 (stereo unspecified) | -13.5% | 
O=C(O)CCc1ccc(NCc2cccc(Oc3ccccc3)c2)cc1 | 1.3% | 
CCOc1ccc(CCNC(=O)C2COc3ccccc3O2)cc1OCC (stereo unspecified) | 6.49% | 
O=C(NC1CCCc2c1cnn2-c1ccc(F)cc1F)C1CC1 (stereo unspecified) | -7.14% | 
CN(C)CC(=O)NC1CCCc2c1cnn2-c1ccc(F)cc1F (stereo unspecified) | -19% | 
O=C(O)c1cccc(-c2noc(-c3ccccc3F)n2)c1 | 9.09% | 
CCOc1ccc(CCNC(=O)c2cc3c(s2)CCC3)cc1OCC | 58.4% | 
CCOc1ccc(CCNC(=O)c2cc3ccccc3o2)cc1OCC | 29.9% | 
CCOc1ccc(CCNC(=O)C2(c3ccccc3)CC2)cc1OCC | -5.19% | 
CCOc1ccc(CCNC(=O)c2ccc(C3(C(F)(F)F)N=N3)cc2)cc1OCC | 36.4% | 
CCOc1ccc(CCNC(=O)c2cc3sccc3n2Cc2ccccc2)cc1OCC |  | 14.1 µM (active)
COc1ccc(CCNC(=O)c2cc3sccc3n2Cc2ccc(Cl)cc2)cc1OC | -24.7% | 
CCOC(=O)C1CCN(C(=O)CNC(=O)Nc2ccccc2Cl)CC1 | 16.9% | 

SMILES | activity, negative = less lipid | Potency
CCOC(=O)C1CCN(C(=O)C2(NC(=O)NCc3ccccc3)CCCCC2)CC1 | -15.6% | 
CCOc1ccc(CCNC(=O)c2cccc(C(=O)c3ccccc3)c2)cc1OCC | 11.7% | 
CCOC(=O)C1CCN(C(=O)C2(NC(=O)Nc3ccccc3Cl)CCC2)CC1 | 1.3% | 
Cc1csc(NC(=O)CSc2ncc(-c3ccccc3)n2Cc2ccco2)n1 | 18.2% | 
COc1nc(-c2ccc3c(c2)OCO3)n(-c2ccc(NC(=O)CSc3ccccc3)cc2)n1 | 5.19% | 
CCOc1ccc(CCNC(=O)c2ccc3ccccc3n2)cc1OCC | 61% [at 38.8 µM] | 
CCOc1ccc(CCNC(=O)c2ccc3[nH]ccc3c2)cc1OCC | 67.5% | 
CCOc1ccc(CCNC(=O)C2CCCCC2)cc1OCC | 26% | 
O=C(NC1CCCc2c1cnn2-c1ccc(F)cc1F)c1cccs1 (stereo unspecified) | -28.1% | 
O=C(NC1CCCc2c1cnn2-c1ccc(F)cc1F)c1ccccn1 (stereo unspecified) |  | inactive
O=C(NC1CCCc2c1cnn2-c1ccc(F)cc1F)C1CCCCC1 (stereo unspecified) | 8.73% | 
CCOC(=O)C1CCN(C(=O)C2(NC(=O)Nc3ccccc3Cl)CCCCC2)CC1 | 28.6% | 
Cc1cc2c(cc1C1(c3ccc(C(=O)O)cc3)CC1)C(C)(C)CCC2(C)C | -10.4% | 
CCOc1ccc(CCNC(=O)c2cc3ccccc3n2C)cc1OCC | 9.09% | 
CCOc1ccc(CCNC(=O)c2cc3sccc3n2Cc2ccc(-n3cncn3)cc2)cc1OCC | 18.2% | 
